The text below walks through data of PubChem BioAssay (NCI).

Assay in all cases: NCI-60 one-dose screen, 48 h (100 = growth as untreated, 0 = no growth, -100 = all killed)
The test system of one experiment is SR leukemia. Particulars: 10 µM unless noted.
A further experiment has as its system RPMI-8226 leukemia. Conditions: 10 µM unless noted.
Another experiment deals with OVCAR-8 ovarian. Conditions: 10 µM unless noted.
The next experiment deals with OVCAR-5 ovarian. Conditions: 10 µM unless noted.
The test system of another experiment is OVCAR-4 ovarian. Conditions: 10 µM.
The next experiment deals with IGROV1 ovarian. Conditions: 10 µM unless noted.
Another experiment relates to OVCAR-3 ovarian. Particulars: 10 µM unless noted.
The next experiment concerns HS 578T breast. Particulars: 10 µM unless noted.
Another experiment concerns T-47D breast. Particulars: 10 µM unless noted.
For a further experiment, the system named is BT-549 breast. Particulars: 10 µM unless noted.
Another experiment concerns MDA-MB-435 melanoma. Conditions: 10 µM unless noted.
The next experiment concerns SW-620 colon. Conditions: 10 µM unless noted.
A further experiment concerns MCF7 breast. Particulars: 10 µM unless noted.
In another experiment the test system is HCT-116 colon. Conditions: 10 µM unless noted.
The subject of another experiment is HCC-2998 colon. Particulars: 10 µM unless noted.
Another experiment relates to KM12 colon. Conditions: 10 µM unless noted.
The subject of the next experiment is NCI/ADR-RES ovarian. Conditions: 10 µM unless noted.

Compounds without any hit were thinned out: in the full panel of roughly 83,000, 20% have a hit.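 For each line, cells grew in 96-well plates with the test compound present at a single concentration for 48 hours.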 Values without a mark were called inactive. Activity calls are given as the source filed them. How the source made its calls: active means growth percent below 10; inactive means the rest.

With `CCCN1CC(c2ccc(OC)c(OC)c2)=C(c2cn(C(=O)OCC)c3ccccc23)C1=O`, the growth is 25.3% in the experiment with SR leukemia; 63.8% in the experiment on RPMI-8226 leukemia; 71.5% in the experiment with OVCAR-8 ovarian; 83.1% in the experiment on OVCAR-5 ovarian; 62.3% in the experiment on OVCAR-4 ovarian; 40.2% with IGROV1 ovarian. In addition, the growth with OVCAR-3 ovarian was 2% (active); in the experiment on HS 578T breast it was 48.1%; with T-47D breast it was 36.5%; in the experiment with BT-549 breast, 58.6%; in the experiment with MDA-MB-435 melanoma, -10.5% (active); in the experiment with SW-620 colon it was 31.5%. In addition, the growth in the experiment on MCF7 breast is 20.4%; in the experiment with HCT-116 colon, 21%; in the experiment with HCC-2998 colon it was 78.3%; in the experiment with KM12 colon it was 32.3%.

Regarding `C[C@@H]1C[C@H]2C(=O)O[C@@H](C)[C@H](NC(=O)[C@H](Cc3cc(F)cc(F)c3)NC(=O)Nc3ccc(Cl)cc3F)C(=O)N3C[C@H](O)C[C@H]3C(=O)N3CCN(C)C[C@H]3C(=O)N[C@@H](C)C(=O)N2C1`, the growth was 40.3% with SR leukemia; 20.4% with RPMI-8226 leukemia; 39.1% with OVCAR-8 ovarian; 41.9% with OVCAR-5 ovarian; 16.4% in the experiment with OVCAR-4 ovarian; 51.3% in the experiment with IGROV1 ovarian. The growth in the experiment with OVCAR-3 ovarian is 20.4%; in the experiment on NCI/ADR-RES ovarian it was 105%; in the experiment with T-47D breast, 19.2%; with BT-549 breast, 14.9%; in the experiment with MDA-MB-435 melanoma, 22.3%; in the experiment on SW-620 colon, 42%. The growth in the experiment with MCF7 breast is 23%; in the experiment on HCT-116 colon, 8.85% (active); in the experiment with HCC-2998 colon it was 32.8%; in the experiment with KM12 colon, 41.2%.

In the case of `Cc1ccc(NC(=O)N[C@@H](Cc2cc(F)cc(F)c2)C(=O)N[C@@H]2C(=O)N3CCC[C@H]3C(=O)N3CCOC[C@H]3C(=O)N[C@@H](C)C(=O)N3C[C@H](C)C[C@H]3C(=O)O[C@H]2C)cc1`, the growth in the experiment on SR leukemia is 32%; in the experiment on RPMI-8226 leukemia, 23%; with OVCAR-8 ovarian, 19.8%; in the experiment with OVCAR-5 ovarian, 38%; with OVCAR-4 ovarian, 12.8%; in the experiment with IGROV1 ovarian, 47.2%. Moreover, the growth in the experiment on HS 578T breast was 41.9%; with NCI/ADR-RES ovarian it was 91.5%; with T-47D breast, 27%; in the experiment with BT-549 breast it was 19.6%; in the experiment with MDA-MB-435 melanoma, 21%; in the experiment with SW-620 colon, 34.5%. Further, the growth with MCF7 breast was 25%; in the experiment with HCT-116 colon it was 12.5%; in the experiment with HCC-2998 colon, 34.5%; with KM12 colon, 38.9%.

Take `COc1cc2c(c(OC)c1OC)-c1cc(I)c(O)cc1[C@@H](NC(C)=O)CC2`: the growth was 33.2% in the experiment on SR leukemia; 12.9% in the experiment with RPMI-8226 leukemia; 12.6% with OVCAR-8 ovarian; 49.2% in the experiment with OVCAR-5 ovarian; 37.3% in the experiment with OVCAR-4 ovarian; -3.77% (active) in the experiment on IGROV1 ovarian. In addition, the growth was 17.5% with OVCAR-3 ovarian; 76.4% in the experiment with HS 578T breast; 69.5% with T-47D breast; 3.61% (active) in the experiment on BT-549 breast; 6.18% (active) in the experiment with MDA-MB-435 melanoma; 31.4% in the experiment on SW-620 colon. The growth with MCF7 breast is 12.5%; in the experiment with HCT-116 colon, 11.9%; in the experiment with HCC-2998 colon, 20.8%; in the experiment on KM12 colon it was 15.1%.

Turning to `CCn1cc(-c2[nH]c(=S)ncc2-c2ccc(Cl)cc2)c(-c2ccc(Br)cc2)n1`, the growth in the experiment on SR leukemia is 93.1%; in the experiment with RPMI-8226 leukemia it was 77.6%; in the experiment with OVCAR-8 ovarian, 86.9%; with OVCAR-5 ovarian, 90.5%; with OVCAR-4 ovarian, 94.2%; with IGROV1 ovarian, 81.5%. For the same molecule, the growth in the experiment on OVCAR-3 ovarian is 97.4%; in the experiment on NCI/ADR-RES ovarian, 82.5%; in the experiment on T-47D breast, 59.3%; in the experiment with BT-549 breast it was 91.2%; in the experiment on MDA-MB-435 melanoma, 85%; in the experiment with SW-620 colon it was 103%. Further, the growth in the experiment on MCF7 breast was 84.8%; in the experiment with HCT-116 colon, 72.6%; with HCC-2998 colon, 99.5%; with KM12 colon, 94%.

Regarding `Cn1cc(-c2noc(C(=O)c3cn(C)c4ncccc34)n2)c2ccccc21`, the growth is 74.9% in the experiment with SR leukemia; 94.5% in the experiment with RPMI-8226 leukemia; 102% in the experiment on OVCAR-8 ovarian; 96.1% in the experiment with OVCAR-5 ovarian; 57.7% in the experiment on OVCAR-4 ovarian; 80.7% in the experiment with IGROV1 ovarian. Besides, the growth in the experiment on OVCAR-3 ovarian is 103%; in the experiment with NCI/ADR-RES ovarian, 92.3%; in the experiment with T-47D breast it was 46%; in the experiment with BT-549 breast, 98.3%; with MDA-MB-435 melanoma it was 72.9%; in the experiment on MCF7 breast it was 34.8%. Further, the growth with HCT-116 colon was 98.7%; with HCC-2998 colon, 90.6%; in the experiment on KM12 colon, 52%.

As to `CC(C)CCSc1nc(N)nc2nc[nH]c12`, the growth in the experiment on SR leukemia was 89.8%; in the experiment on RPMI-8226 leukemia it was 94.6%; in the experiment with OVCAR-8 ovarian, 94.1%; with OVCAR-5 ovarian, 107%; in the experiment with OVCAR-4 ovarian, 112%; in the experiment with OVCAR-3 ovarian, 103%. Moreover, the growth was 122% with HS 578T breast; 104% with NCI/ADR-RES ovarian; 89.1% in the experiment on T-47D breast; 140% in the experiment with BT-549 breast; 116% in the experiment on MDA-MB-435 melanoma; 113% with SW-620 colon. Besides, the growth is 96.1% with MCF7 breast, 92.9% with HCT-116 colon, 101% with HCC-2998 colon and 92.6% in the experiment with KM12 colon.

As to `COc1cc(-c2cc(-c3ccc(Nc4ncnc5cc(Cl)ccc45)cc3)nc(N3CCCCC3)n2)cc(OC)c1OC`, the growth is 90.9% with SR leukemia; 109% in the experiment on RPMI-8226 leukemia; 88.9% in the experiment on OVCAR-8 ovarian; 96.1% in the experiment on OVCAR-5 ovarian; 106% in the experiment on OVCAR-4 ovarian; 90.5% in the experiment with IGROV1 ovarian. The growth in the experiment with HS 578T breast is 98.7%; in the experiment on NCI/ADR-RES ovarian, 104%; in the experiment on T-47D breast, 91.3%; in the experiment on BT-549 breast, 84%; in the experiment on MDA-MB-435 melanoma it was 106%; in the experiment with SW-620 colon, 97.7%. The growth is 86.6% with MCF7 breast, 103% with HCT-116 colon, 114% in the experiment with HCC-2998 colon and 97.8% in the experiment with KM12 colon.

On to `O=C1CC(c2ccc3c(c2)OCO3)Nc2ccccc21` (configuration not stated), for which the growth in the experiment with SR leukemia was 19%; in the experiment on RPMI-8226 leukemia it was 15.4%; in the experiment on OVCAR-8 ovarian it was 22.3%; with OVCAR-5 ovarian it was 54.3%; with OVCAR-4 ovarian it was 51.7%; with IGROV1 ovarian it was 53.5%. Further, the growth with HS 578T breast was 20.2%; in the experiment on T-47D breast, 27.5%; in the experiment on BT-549 breast, 42.2%; in the experiment on MDA-MB-435 melanoma, -22.6% (active); in the experiment on SW-620 colon, 19.2%; in the experiment with MCF7 breast, 15.9%. The growth was 17% in the experiment with HCT-116 colon, 35.3% in the experiment on HCC-2998 colon and 17.1% with KM12 colon.
